In the library only some 2.4% were active in any assay of this set; here they are far more common.
PLC-gamma1 inh – PLC-gamma1 (human) inhibition, primary screen | P19174 | purified PLC-gamma1, fluorogenic substrate, fluorescence | inhibition, % at 12.2 µM | hit rate 0.84% among 370,000 | AID 720700; in the data active = inhibition above about 9.5%
UHRF1 binding – human UHRF1 methylated DNA binding inhibitors. Q96T88. UHRF1 binding to methylated oligo, TR-FRET. inhibition, % at 4.4 µM. hit rate 0.75% among 370,000. AID 687016; in the data active = inhibition above about 21%;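 also: UHRF1 SRA domain binding a hemimethylated CpG hairpin DNA probe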
MBD2 inh – MBD2-methylated oligo binding inhibition | hit rate 0.31% among 370,000 | TR-FRET, MBD2 binding to methylated oligonucleotide | Q9UBB5 | inhibition, % at 4.4 µM; in the data active = inhibition above about 13%
LEDGF integ inh – blocks HIV-1 LEDGF/p75-dependent DNA integration | inhibition, % at 3.7 µM | hit rate 0.64% among 370,000 | TR-FRET IN-LEDGF/p75 DNA integration, Eu/Cy5;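 active = inhibition above the screen-wide mean plus 3 SD, cut at about 13% in these data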;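 also: signal is the Cy5 over europium emission ratio at 671 and 618 nm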
PLC-beta3 inh – inhibitors of human phospholipase C beta3; Q01970; hit rate 0.18% among 370,000; Purified PLC-beta3, fluorogenic substrate, fluorescence; inhibition, % at 12.2 µM; in the data active = inhibition above about 11%
Target sequence (Q01970 whole entry, looked up): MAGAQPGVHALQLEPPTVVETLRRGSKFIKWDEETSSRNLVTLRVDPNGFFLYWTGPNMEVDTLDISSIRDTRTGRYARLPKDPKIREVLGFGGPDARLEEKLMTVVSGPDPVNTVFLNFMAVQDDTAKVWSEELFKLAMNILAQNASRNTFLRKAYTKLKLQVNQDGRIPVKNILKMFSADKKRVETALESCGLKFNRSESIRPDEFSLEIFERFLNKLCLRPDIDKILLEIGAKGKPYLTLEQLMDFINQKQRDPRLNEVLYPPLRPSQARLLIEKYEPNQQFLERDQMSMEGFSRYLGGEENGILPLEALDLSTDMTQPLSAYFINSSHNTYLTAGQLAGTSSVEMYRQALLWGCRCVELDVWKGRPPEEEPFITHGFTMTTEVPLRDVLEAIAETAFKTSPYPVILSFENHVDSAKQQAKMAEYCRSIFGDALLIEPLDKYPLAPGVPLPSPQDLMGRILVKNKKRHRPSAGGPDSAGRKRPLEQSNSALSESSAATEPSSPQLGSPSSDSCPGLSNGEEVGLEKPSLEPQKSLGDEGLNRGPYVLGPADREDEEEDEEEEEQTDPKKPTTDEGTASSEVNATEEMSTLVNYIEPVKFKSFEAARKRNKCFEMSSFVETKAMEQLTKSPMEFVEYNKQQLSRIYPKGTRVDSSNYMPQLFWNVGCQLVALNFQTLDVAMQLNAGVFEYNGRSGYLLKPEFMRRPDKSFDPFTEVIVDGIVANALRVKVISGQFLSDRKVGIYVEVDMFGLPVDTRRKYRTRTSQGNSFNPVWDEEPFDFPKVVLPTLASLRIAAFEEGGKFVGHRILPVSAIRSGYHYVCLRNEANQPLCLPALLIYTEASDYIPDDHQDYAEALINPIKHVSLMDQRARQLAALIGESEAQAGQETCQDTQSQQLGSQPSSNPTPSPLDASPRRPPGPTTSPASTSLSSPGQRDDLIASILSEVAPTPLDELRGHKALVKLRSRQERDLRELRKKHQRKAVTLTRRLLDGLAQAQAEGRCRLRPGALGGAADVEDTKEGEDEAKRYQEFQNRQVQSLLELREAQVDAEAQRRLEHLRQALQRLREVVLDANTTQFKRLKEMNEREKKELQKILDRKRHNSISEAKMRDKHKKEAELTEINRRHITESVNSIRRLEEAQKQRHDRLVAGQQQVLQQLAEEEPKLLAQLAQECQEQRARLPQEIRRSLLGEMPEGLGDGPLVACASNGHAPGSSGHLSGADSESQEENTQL
A number is an active result; . = inactive.

SMILES	PLC-gamma1 inh	UHRF1 binding	MBD2 inh	LEDGF integ inh	PLC-beta3 inh
COc1ccc(OC)c(C(=O)CSc2nnc(SCc3cccc4ccccc34)s2)c1	.	.	.	.	.
Cc1c(C(=O)Nc2ccccc2)cnn1-c1ccccc1	.	.	.	.	.
Clc1ccccc1Cc1noc(CN2CCN3CCCC3C2)n1 (stereo not drawn)	.	29	.	.	.
CCCc1cc(=O)[nH]c(SCC(=O)NC2(C#N)CCCCC2)n1	.	27	.	.	.
CSc1ccccc1C(=O)Nc1c(C)cccc1C	.	.	.	.	.
CCOc1ccc(NC(=O)c2ccc(Cn3nc(C)cc3C)o2)cc1	.	.	.	.	.
O=C(c1ccc2nc(-c3ccco3)c(-c3ccco3)nc2c1)N1CCN(c2ncccn2)CC1	.	.	.	34.0	.
Cc1ccc(S(=O)(=O)NC(=O)Nc2ccc(N(C)C)cc2)cc1	.	.	.	26	.
CC(=O)Nc1ccc(C=NNc2ccc(S(=O)(=O)Nc3ccccc3C(=O)O)cc2[N+](=O)[O-])cc1	11	.	.	.	.
Cc1cccc(N=C2NC(=O)/C(=C/c3cccn3C)S2)c1C	.	.	.	.	.
COC(=O)[C@]12C[C@H](CC(=O)NCC34CC5CC(CC(C5)C3)C4)C(=O)N(CCC3=CCCCC3)C1=C[C@H](C1CCCC1)O[C@@H]2C	.	.	.	.	.
COC(=O)CSc1nnc(-c2ccc(NS(=O)(=O)c3ccc(Cl)s3)cc2)o1	.	.	.	.	.
COC(=O)c1cc(NC(=O)CN2C(=O)CSC2=O)ccc1Cl	.	23	.	.	.
O=C(O)COc1ccc(/C=N/NC(=O)c2ccc(-c3csc(Nc4ccc(Cl)cc4)n3)cc2)cc1	.	21	.	.	.
O=C(CCC(=O)c1ccc(Cl)cc1)OCn1nnc2ccccc2c1=O	.	56	.	.	.
Cc1cccc(C(C(C(=O)c2ccccc2)N2CCOCC2)N2CCOCC2)c1 (stereo not drawn)	.	.	.	.	.
Cc1cc(C)cc(NC(=O)Cn2c(-c3ccccc3Cl)nc3ccccc32)c1	.	21.7	.	.	.
O=C1C=C(c2ccccc2Oc2ccccc2)C[C@@H](c2ccc(F)cc2)C1	.	22	.	.	.
COc1ccccc1Nc1ccc(C(=O)NC2CCCCC2)cn1	.	26.9	.	.	.
CCCCN1CC(COCc2ccccc2)Oc2cccc(Oc3ccc(SC)c(C)c3)c2S1(=O)=O (stereo not drawn)	.	23	.	.	.
Cc1ccc(S(=O)(=O)N2CCN(C(=O)COC(=O)COc3ccc(Cl)cc3)CC2)c(C)c1	13	.	.	.	.
COc1ccc(/C([O-])=C(/C(=S)Nc2ccc(C)c(C)c2)n2c[n+](C)c3ccccc32)cc1OC	.	26.4	.	.	.
Cc1ccccc1NC1=C/C(=N\S(=O)(=O)c2cccs2)c2ccccc2C1=O	.	.	.	47	.
Cn1c(=O)c2[nH]c(SCC(=O)N3CCN(c4cccc(C(F)(F)F)c4)CC3)nc2n(C)c1=O	.	.	.	.	.
COc1ccc2cc(CN(Cc3ccco3)C(=S)NCC3CCCO3)c(=O)[nH]c2c1 (stereo not drawn)	.	.	.	.	.
SMILES	PLC-gamma1 inh	UHRF1 binding	MBD2 inh	LEDGF integ inh	PLC-beta3 inh
O=C(COc1ccccc1O)N1CCN(C(=O)c2ccco2)CC1	.	.	.	.	.
COc1ccc(S(=O)(=O)Nc2ccc3c(c2)C(=O)N([C@H](C)CO)C[C@H](C)[C@@H](CN(C)C(=O)Nc2ccc(F)cc2)OCCCC[C@H](C)O3)cc1	.	.	.	.	.
CC1(C(=O)Nc2cccc(C#N)c2)CCN1C(=O)C/C=C/c1ccccc1 (stereo not drawn)	.	24.2	.	.	.
CC(C)c1ccc(C(C(C(=O)c2ccccc2)N2CCOCC2)N2CCOCC2)cc1 (stereo not drawn)	.	47	.	.	.
O=C(NCCOC(=O)c1ccccc1C(=O)OCCNC(=O)c1cccnc1)c1cccnc1	.	.	.	.	12
COc1ccc(/C=C/C(=O)Nc2ccccc2)cc1S(=O)(=O)N1CCOCC1	.	.	.	.	.
CCCCOC(=O)Nc1ccc(S(=O)(=O)Nc2nccs2)cc1	.	.	.	.	.
CCC(Sc1nc2ncnc(N)c2[nH]1)C(=O)O (stereo not drawn)	.	21	.	.	.
COc1cccc(N2CC(=O)Nc3c(oc4nc(-c5ccccc5)cc(C)c34)C2=O)c1	.	45	.	.	.
CCCCN(C(=O)c1ccc(OC)c([N+](=O)[O-])c1)c1c(N)n(CCC)c(=O)[nH]c1=O	.	.	.	.	.
Cc1csc(NC(=O)c2ccc(COc3ccccc3F)o2)n1	.	.	.	.	.
O=C(Nc1ccc2c(c1)OCO2)OC1CCC12CCCCC2 (stereo not drawn)	.	.	.	.	.
COc1ccc(OC)c(S(=O)(=O)N2CCN3CCCC3C2)c1 (stereo not drawn)	.	.	.	.	.
CCOC(=O)c1cc(-c2ccccc2)n[nH]1	.	.	.	.	.
O=C(Nc1ccc2nc(-c3ccco3)c(-c3ccco3)nc2c1)N1CCN(c2ccccn2)CC1	.	.	.	23.8	.
O=C1C=C(/C=C/c2ccccc2)C[C@@H](c2ccc(F)cc2)C1	.	.	.	.	.
CCCCN1C[C@@H](COCc2ccccc2)Oc2cccc(F)c2S1(=O)=O	.	.	.	.	.
CCn1c(SC(C)C(=O)O)nc2sc3c(c2c1=O)CCC3 (stereo not drawn)	.	28	.	.	.
O=C(OC12CCCN(C1)/C(=C/c1ccc(Cl)cc1)C2)c1ccno1 (stereo not drawn)	.	.	.	.	.
CCC(C)NC(=O)CCNS(=O)(=O)c1ccc(Br)cc1 (stereo not drawn)	.	31.7	.	.	.
O=C(NCc1cccnc1)C(=O)NCC1CCCO1 (stereo not drawn)	.	.	.	.	.
COc1ccc(CN2CN3CCc4ccccc4C3CS2(=O)=O)cc1 (stereo not drawn)	.	.	.	.	.
Cc1ccc2nc(-c3ccccc3)c(CN3CCN(c4ccccc4F)CC3)n2c1	.	23	.	.	.
CCOc1ccc(NC(=S)NN2C(C)CCCC2C)cc1 (stereo not drawn)	.	.	.	.	.
CN1CCN(C2CN(Cc3cn(Cc4ccc(F)cc4)nn3)S(=O)(=O)C2)CC1 (stereo not drawn)	.	20.8	.	.	.
Cc1ccc(-n2c3c(c(=O)[nH]c2=O)C(NS(=O)(=O)c2ccc(Cl)cc2)(C(F)(F)F)C(=O)N3)cc1 (stereo not drawn)	.	28	.	.	.
CC(=O)Nc1cccc(/C(C)=N/NC(=O)c2ccc(O)cc2)c1	.	.	.	.	.
